According to PubChem BioAssay (Tox21):
Values without a mark were called inactive. Results filed as inconclusive are left out. Where a call stands in place of a potency, no number is given. The source made the active and inactive calls. Unless noted, calls come from the whole dose curve; as a rule, active = well fitted curve in the direction sought with a large enough effect in the repeat runs; inconclusive = weak or mixed curves; inactive = no such curve, though single readings can be large; an effect the other way counts as inactive or inconclusive.

What was measured:
[1] = biological target: Thyrotropin receptor (Homo sapiens) (UniProt P16473); test: qHTS assay to identify small molecule agonists of the thyroid stimulating hormone receptor (TSHR) signaling pathway (AID 1224843; calls by dose curve; note: nearly all actives have a fitted effect of over 45% in size)
Chain of Thyrotropin receptor (Homo sapiens) (P16473 whole entry, looked up): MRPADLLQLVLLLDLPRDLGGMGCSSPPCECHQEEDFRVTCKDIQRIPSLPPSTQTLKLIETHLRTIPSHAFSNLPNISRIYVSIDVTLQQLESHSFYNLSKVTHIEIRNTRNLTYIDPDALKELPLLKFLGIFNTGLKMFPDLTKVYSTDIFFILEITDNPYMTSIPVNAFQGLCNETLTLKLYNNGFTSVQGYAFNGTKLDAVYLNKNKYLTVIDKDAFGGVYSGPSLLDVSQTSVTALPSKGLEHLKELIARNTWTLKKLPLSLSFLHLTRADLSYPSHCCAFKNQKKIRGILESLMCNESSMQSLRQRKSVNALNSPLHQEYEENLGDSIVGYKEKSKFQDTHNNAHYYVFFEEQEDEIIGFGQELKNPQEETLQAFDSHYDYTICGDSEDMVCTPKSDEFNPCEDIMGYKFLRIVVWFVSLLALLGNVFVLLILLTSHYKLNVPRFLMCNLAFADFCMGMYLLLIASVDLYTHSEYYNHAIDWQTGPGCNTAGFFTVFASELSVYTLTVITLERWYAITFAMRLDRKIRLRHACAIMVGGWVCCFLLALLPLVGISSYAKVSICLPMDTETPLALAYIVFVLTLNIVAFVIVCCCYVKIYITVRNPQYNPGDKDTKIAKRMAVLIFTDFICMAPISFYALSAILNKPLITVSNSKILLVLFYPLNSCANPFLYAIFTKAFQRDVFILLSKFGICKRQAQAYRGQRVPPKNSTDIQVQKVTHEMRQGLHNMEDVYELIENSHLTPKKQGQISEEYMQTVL
Summary of the method: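 Screening of the Tox21 10K collection used HEK293 cells engineered with TSHR at 800 cells per well. After a 30-min room-temperature compound exposure, HTRF cAMP reagents were added and fluorescence recorded 1 h later.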

[2] = qHTS assay to identify small molecule agonists of the hypoxia (HIF-1) signaling pathway - cell viability counter screen (AID 1224844; calls by dose curve; note: nearly all actives have a fitted effect of over 50% in size)
Summary of the method: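 Cells (HRE-bla ME-180, 2,000 per well) sat 5 hrs at 37C, got compound for 17 hrs, were read for CCF4-AM FRET, and were finally lysed with CellTiter-Glo for a 30 min room-temperature luminescence read.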

[3] = qHTS assay to identify small molecule agonists of H2AX (AID 1224845; active = well fitted activation curve with a large enough effect in the signal ratio in the repeat runs, not every such curve was filed as active; the % refers to the signal ratio)
Summary of the method: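 Phospho-H2AX Ser139 measured by HTRF (ex 320 nm; em 665 and 620 nm) after 24 hr antibody incubation. Compounds, 15 concentrations, 0.76% DMSO, were applied to CHO-K1 cells for 3hr at 37C before lysis.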

[4] = qHTS assay to identify small molecule agonists of the hypoxia (HIF-1) signaling pathway (AID 1224846; active = well fitted activation curve with a large enough effect in the signal ratio in the repeat runs, not every such curve was filed as active; the % refers to the signal ratio)
Summary of the method: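 A low-serum medium (0.5% dialyzed FBS) holding 2,000 HRE-bla ME-180 cells per well is preincubated for 5 hrs, dosed with compounds by pintool, and kept a further 17 hrs at 37C, 5% CO2 before CCF4-AM FRET detection of beta-lactamase.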

[5] = qHTS assay to identify small molecule agonists of H2AX - cell viability counter screen (AID 1224847; calls by dose curve; note: top concentration of the series differs between compounds; nearly all actives have a fitted effect of over 30% in size)
Summary of the method: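 Quantitative HTS viability measurement: CHO-K1 wild-type cells in serum (10% FBS) medium, short 3 hr drug exposure at 37C with 0.76% DMSO, CellTiter-Glo luminescent detection.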

[6] = qHTS assay to identify small molecule antagonists of the estrogen related receptor (ERR) signaling pathway from Tox21 library (AID 1224848); note: nearly all actives have a fitted effect of over 50% in size
Summary of the method: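 Antagonist-mode screen of the Tox21 10K library in an NTP-provided ERR reporter cell line; 18 h compound exposure at 37 C, luminescence measured with ONE-Glo.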

[7] = qHTS assay to identify small molecule agonists of the estrogen related receptor (ERR) signaling pathway from Tox21 library (AID 1224849; calls by dose curve; note: nearly all actives have a fitted effect of over 15% in size); details: ERR reporter cell line, ONE-Glo luciferase, 18 h; at 92.4 µM (top of the series) unless noted
Summary of the method: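 Screening used an NTP-provided ERR luciferase cell line. Compounds in DMSO were added 6 h after seeding and left 18 h at 37 C before a 30 min ONE-Glo step and luminescence reading.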

[8] = qHTS RealTime-Glo MT Cell Viability Assay in HepG2 cells - 24 hour (AID 1224867); note: nearly all actives have a fitted effect of over 50% in size
Summary of the method: (§1)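 Compound treatment began 5 h after plating HepG2 cells (600/well) with NanoLuc luciferase and prosubstrate. Plates stayed at 37 C for 40 h; luminescence was captured at six time points, 0 h through 40 h.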

[9] = qHTS RealTime-Glo MT Cell Viability Assay in HepG2 cells - 40 hour (AID 1224870); note: nearly all actives have a fitted effect of over 50% in size
Summary of the method: (§2)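 Real-time viability: cells seeded at 600 per well together with NanoLuc and cell-permeant prosubstrate, compounds added after 5 h incubation. Luminescence tracked at 0, 8, 16, 24, 32 and 40 h of exposure.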

[10] = A CellTox Green Cytotoxicity Assay to monitor cytotoxicity in HEK293 cells - 40 hour (AID 1224871); note: nearly all actives have a fitted effect of over 45% in size; note: potency is the fitted concentration of half-maximal effect
Summary of the method: (§3)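 Fluorescence intensity, read at 0, 8, 16, 24, 32 and 40 h of compound treatment, reflected dye binding to DNA of dead HEK293 cells; compounds (23 nL, DMSO) were added 5 h after plating cells with reagent.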

[11] = qHTS RealTime-Glo MT Cell Viability Assay in HEK293 cells - 16 hour (AID 1224872)
Summary of the method: (§4)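 Quantitative high-throughput screen of the Tox21 10K library in HEK293: cells and RealTime-Glo reagents plated together, compound added at 5 h, luminescence monitored through 40 h at 37 C.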

[12] = qHTS RealTime-Glo MT Cell Viability Assay in HepG2 cells - 8 hour (AID 1224873); note: nearly all actives have a fitted effect of over 55% in size
Summary of the method: as §2

[13] = qHTS RealTime-Glo MT Cell Viability Assay in HEK293 cells - 40 hour (AID 1224874); details: RealTime-Glo luminescence; max response: hits give low values; note: nearly all actives have a fitted effect of over 50% in size
Summary of the method: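 Viable HEK293 cells reduce a cell-permeant prosubstrate; the product diffuses out and is consumed by NanoLuc in the medium to give light. Compounds went in after a 5 h incubation and plates were read over the treatment course.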

[14] = A CellTox Green Cytotoxicity Assay to monitor cytotoxicity in HEK293 cells - 24 hour (AID 1224875); note: nearly all actives have a fitted effect of over 45% in size; note: potency is the fitted concentration of half-maximal effect
Summary of the method: as §3

[15] = A CellTox Green Cytotoxicity Assay to monitor cytotoxicity in HepG2 cells - 16 hour (AID 1224876); note: nearly all actives have a fitted effect of over 45% in size; note: potency is the fitted concentration of half-maximal effect
Summary of the method: (§5)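 Using 1536-well format, dye-containing HepG2 suspension was seeded, allowed 5 h at 37 C/5% CO2, dosed by pintool with compounds, positive and negative controls, and imaged for fluorescence across 40 h.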

[16] = A CellTox Green Cytotoxicity Assay to monitor cytotoxicity in HepG2 cells - 24 hour (AID 1224878); note: nearly all actives have a fitted effect of over 45% in size; note: potency is the fitted concentration of half-maximal effect
Summary of the method: as §5

[17] = A CellTox Green Cytotoxicity Assay to monitor cytotoxicity in HepG2 cells - 40 hour (AID 1224879); note: nearly all actives have a fitted effect of over 40% in size; note: potency is the fitted concentration of half-maximal effect
Summary of the method: as §5

[18] = qHTS RealTime-Glo MT Cell Viability Assay in HEK293 cells - 32 hour (AID 1224868)
Summary of the method: as §4

[19] = A CellTox Green Cytotoxicity Assay to monitor cytotoxicity in HEK293 cells - 0 hour (AID 1224869); note: nearly all actives have a fitted effect of over 50% in size; note: potency is the fitted concentration of half-maximal effect
Summary of the method: as §3

[20] = qHTS RealTime-Glo MT Cell Viability Assay in HepG2 cells - 32 hour (AID 1224877); note: nearly all actives have a fitted effect of over 55% in size
Summary of the method: as §1

SMILES | outcome [1] | Potency [2] | outcome [3] | outcome [4] | Potency [5] | Potency [6] | activity change, positive = activation [7] | outcome [8] | Potency [9] | Potency [10] | Potency [11] | outcome [12] | max response [13] [%] | Potency [14] | Potency [15] | Potency [16] | Potency [17] | Potency [18] | Potency [19] | Potency [20]
CCCOCC(C)OCC(C)O (stereo not given) | inactive | inactive | inactive | inactive | inactive | inactive | 1.4% | inactive | inactive | inactive | inactive | inactive | 5.98 | inactive | inactive | inactive | inactive | – | – | –
Nc1ccn(C2CO[C@H](CO)O2)c(=O)n1 (stereo not given in full) | inactive | inactive | inactive | inactive | inactive | inactive | 0.852% [at 42.5 µM] | inactive | inactive | 15.1 µM (active) | inactive | inactive | -2.21 | 19 µM (active) | 8.49 µM (active) | 6.74 µM (active) | 7.56 µM (active) | inactive | 16.9 µM (active) | inactive
CC1(C)SC(C)(C)SC(C)(C)S1 | inactive | inactive | inactive | inactive | inactive | inactive | -8.06% | inactive | inactive | inactive | – | inactive | – | – | – | – | – | – | inactive | –
CC(C)COC(=O)C(C)C | inactive | inactive | inactive | inactive | inactive | inactive | 8.11% | inactive | inactive | inactive | inactive | – | 3.76 | inactive | inactive | inactive | inactive | inactive | inactive | inactive
NC(=O)c1c(Cl)cccc1Cl | inactive | inactive | inactive | inactive | inactive | inactive | -1.3% | inactive | inactive | inactive | inactive | inactive | -0.288 | inactive | inactive | inactive | inactive | – | – | inactive
COC(=O)[C@H]1[C@H]2C[C@@H]3c4[nH]c5cc(OC)ccc5c4CCN3C[C@H]2C[C@@H](OC(=O)COc2ccc(OC)cc2)[C@@H]1OC | inactive | inactive | inactive | inactive | inactive | inactive | -9.01% [at 42.5 µM] | inactive | inactive | inactive | inactive | inactive | 6.2 | – | inactive | inactive | inactive | inactive | inactive | inactive
COC(=O)c1ccc(C(=O)OC)c(C(=O)OC)c1 | inactive | inactive | inactive | inactive | inactive | inactive | -1.41% | inactive | inactive | inactive | inactive | inactive | 1.35 | inactive | inactive | – | – | inactive | inactive | –
CC(=O)O[C@H](CC(=O)[O-])C[N+](C)(C)C | inactive | inactive | inactive | inactive | inactive | inactive | -2.17% | inactive | inactive | inactive | inactive | inactive | 4.27 | inactive | inactive | inactive | inactive | inactive | inactive | inactive
CCCc1ccccc1O | inactive | inactive | inactive | inactive | inactive | – | – | inactive | inactive | inactive | inactive | inactive | -8.16 | inactive | inactive | inactive | inactive | inactive | inactive | inactive
O=C(O)C(O)[C@H](O)[C@@H](O)[C@H](O)[C@H](O)CO (stereo not given in full) | inactive | inactive | inactive | inactive | inactive | – | -30.1% | inactive | inactive | inactive | inactive | inactive | – | inactive | inactive | inactive | inactive | – | inactive | inactive
C=C(C)C1CC=C(C)C(O)C1 (stereo not given) | inactive | inactive | inactive | inactive | inactive | inactive | 2.44% | inactive | inactive | inactive | inactive | – | 9.55 | inactive | inactive | inactive | inactive | inactive | inactive | inactive
CCCCCCC(=O)OCC | inactive | inactive | inactive | inactive | inactive | inactive | 6.4% | inactive | inactive | inactive | inactive | inactive | 14.5 | – | inactive | inactive | inactive | inactive | inactive | inactive
CCC(=O)c1cccc(Cl)c1 | inactive | inactive | inactive | inactive | inactive | – | – | inactive | inactive | inactive | inactive | inactive | 3.96 | inactive | inactive | inactive | inactive | inactive | inactive | inactive
CC(C)CCCC(C)NCCC(C)C (stereo not given) | inactive | inactive | inactive | inactive | inactive | inactive | 1.21% [at 42.5 µM] | inactive | inactive | inactive | inactive | – | 0.252 | – | inactive | inactive | inactive | inactive | inactive | –
